About 15 (0.8%) of roughly 1,800 compounds were called active. No rule for the calls is given here. Not all results are given here. Results with a measured potency or affinity are listed apart.
Experiment: antiviral activity against H1N1 influenza, dose response, cell-based, strain KY136 (AID 540257)
Details: H1N1 KY136 influenza antiviral cell assay, % inhibition; series mostly up to 40 µM

Row | SMILES | outcome
1 | c1ccc(-c2cn(C[C@H]3CC[C@@H]([C@@H]4CC[C@H](Cn5cc(-c6ccccn6)nn5)O4)O3)nn2)nc1 | inactive
2 | Cc1nnc2sc(SCC(=O)Nc3ccc(Cl)cc3)nn2c1=O | inactive
3 | CC(=O)N/C(=C/c1ccc(OC(F)F)cc1)C(=O)O | inactive
4 | Cc1[nH]c(=O)[nH]c1C(=O)CCCCC(=O)O | inactive
5 | COc1ccc(C2Nc3ccccc3C(=O)N2c2ccccc2)cc1CSc1ccccn1 (configuration not stated) | inactive
6 | Cc1ccc(C(=O)Nc2ccccc2C(=O)NCC2CCCO2)cc1 (configuration not stated) | inactive
7 | CCOc1cccc(-c2c(C(=O)N/N=C(\C)c3ccccn3)nnn2-c2nonc2N)c1 | inactive
8 | O=C1NCCCC1C(=O)N/N=C/c1cc([N+](=O)[O-])ccc1O (configuration not stated) | inactive
9 | C/C(=N\NC(=O)c1cccc(Br)c1)c1ccccn1 | inactive
10 | COc1ccc(NC(=O)CSc2nc3ccccc3nc2N2CCCC2)c(OC)c1 | inactive
11 | COCc1cc(C)n(CC(=O)Nc2cccc(C)c2)c(=O)c1C#N | inactive
12 | COc1ccc(/C=C/C(=O)NCCn2c(C)cc3ccccc32)cc1OC | inactive
13 | CCN1C(=O)/C(=C2\SC(=S)N(CCCOC)C2=O)c2ccccc21 | inactive
14 | O=c1c2ccccc2ncn1C1CCCCC1 | inactive
15 | CCOC(=O)C1CCN(C(c2cccc(OC)c2)c2sc3nc(C)nn3c2O)CC1 (configuration not stated) | inactive
16 | COc1ccccc1/C=N/NC(=O)c1[nH]c(C)c(C(=O)N/N=C/c2ccccc2OC)c1C | inactive
17 | CCCCN1C2=C(C(=O)CC(C)(C)C2)C(c2ccccc2)C2=C1c1ccccc1C2=O (configuration not stated) | inactive
18 | C(=N\c1c(-c2ccccc2)nc2n1CCS2)/c1ccccc1 | inactive
19 | CN(C)c1ccc(/C=C/C=C2/C(=O)NC(=O)N(c3ccccc3)C2=O)cc1 | inactive
20 | CC(=O)Oc1ccc(C(=O)Nc2ccccc2C(=O)NCC(C)C)cc1 | inactive
21 | CC(=O)Nc1cccc(NC(=O)CSc2ccc(-c3ccccn3)nn2)c1 | inactive
22 | COc1ccc(N2CCN(CCCNC(=O)c3cc4sccc4n3C)CC2)cc1 | inactive
23 | Clc1ccc(-c2cnnc(-c3ccccn3)n2)cc1 | inactive

Row | SMILES | outcome
24 | O=[N+]([O-])c1ccc2c(c1Nc1ccccc1)=NC1(CCCCC1)N=2 | inactive
25 | C=CCn1c(=NC(=O)C2CCCCC2)sc2cc(NC(C)=O)ccc21 | inactive
26 | CCc1ccccc1NC(=S)N(CCN(C)C)C(C)c1ccccn1 (configuration not stated) | inactive
27 | COc1cc(-c2nnc(NC(=O)CCS(=O)(=O)c3ccc(F)cc3)o2)cc(OC)c1OC | inactive
28 | CCOC(=O)c1ccc(N2C(=O)c3n[nH]c(C)c3C2c2ccccn2)cc1 (configuration not stated) | inactive
29 | Cc1cc2cc(CNC(=O)c3cccc([N+](=O)[O-])c3)ccc2n1C | inactive
30 | CC(C)Oc1ccccc1/C=N/Nc1ccccc1[N+](=O)[O-] | inactive
31 | CN1CCN(c2ccc([N+](=O)[O-])cc2C(=O)c2ccccc2)CC1 | inactive
32 | Oc1ccc(/C=N/N(c2ccccc2)c2ccccc2)c(O)c1O | inactive
33 | C/C(CC(C)C)=N/Nc1ccc([N+](=O)[O-])cc1[N+](=O)[O-] | inactive
34 | Cc1cc(NC(=O)CSc2nnc(C)c(=O)[nH]2)no1 | inactive
35 | COc1cccc(C(=O)NC(C)C(c2cccs2)N2CCOCC2)c1 (configuration not stated) | inactive
36 | Cc1c2cc(O)c(=O)cc-2oc2cc(O)c(O)cc12 | inactive
37 | CCOc1ccc(N=Nc2c(=O)[nH]n3c(=O)c4c([nH]c23)CCCC4)cc1 | inactive
38 | O=c1oc2cc(Oc3ccc(C(F)(F)F)cc3[N+](=O)[O-])ccc2c2c1CCC2 | inactive
39 | CN1CCc2c(sc(NC(=O)Cc3ccccc3)c2C(N)=O)C1 | inactive
40 | CCOc1ccc(N2CSC3=C(C#N)C(c4ccco4)CC(=O)N3C2)cc1 (configuration not stated) | inactive
41 | CCCC(=O)NC(c1ccccc1)c1ccc2cccnc2c1O (configuration not stated) | inactive
42 | CN(C1=C(N2CCCCC2)C(=O)c2ccccc2C1=O)c1ccccc1 | inactive
43 | COc1cccc(/C=N/Nc2ccnc(=O)[nH]2)c1O | inactive
44 | COc1cccc(C(=O)Cn2c(N3CCOCC3)nc3c2c(=O)n(C)c(=O)n3C)c1 | inactive
45 | COc1ccc(Nc2c([N+](=O)[O-])ccc3c2=NC2(CCCCC2)N=3)cc1 | inactive
46 | O=C(COC(=O)C1CC(=O)N(Cc2ccccc2)C1)c1ccc(Br)cc1 (configuration not stated) | inactive

Row | SMILES | outcome
47 | O=C1C(NS(=O)(=O)c2ccccc2)=C(N2CCN(c3ccc(F)cc3)CC2)C(=O)c2ccccc21 | inactive
48 | CCn1c(CNC(=O)c2cccc(C)c2)nnc1SCC(=O)Nc1cccc(OC)c1 | inactive
49 | COc1cccc(NC(=O)CSc2nnc(CNC(=O)c3ccccc3)n2C)c1 | inactive
50 | COc1ccccc1NS(=O)(=O)c1cccc(NC(=O)Cc2cccs2)c1 | inactive
51 | COc1cc2ccccc2cc1C(=O)Nc1nnc(-c2ccncc2)o1 | inactive
52 | Cc1cccc(NC(=O)NC(C)C(c2cccs2)N2CCOCC2)c1 (configuration not stated) | inactive
53 | Cc1ccc(S(=O)(=O)C2(C(=O)Nc3cccc(F)c3)CC2)cc1 | inactive
54 | COc1ccc(NC(=O)CC2C(=O)N(c3cccc(OC)c3)C(=O)N2Cc2ccco2)cc1 (configuration not stated) | inactive
55 | COC(=O)CSc1nnc(C)n1-c1cccc(C#N)c1 | inactive
56 | Cc1cc(C(F)F)nn1CC(=O)Nc1cc([N+](=O)[O-])ccc1F | inactive
57 | Cc1cc(N(C)C)ccc1N=Nc1ccc(N)cc1 | inactive
58 | CN1CCN(CCC(=O)N/N=C/c2cc([N+](=O)[O-])ccc2O)CC1 | inactive
59 | CCCCn1c(SCC(=O)N2CCCc3ccccc32)nc2c1c(=O)n(C)c(=O)n2C | inactive
60 | CC(=O)c1cccc(S(=O)(=O)Nc2cccc(S(=O)(=O)NC3=NCCC3)c2)c1 | inactive
61 | CC[n+]1c(/C=C/c2ccc(N(C)C)cc2)ccc2ccccc21 | inactive
62 | CCC(=O)NC(c1cccs1)c1cc([N+](=O)[O-])c2cccnc2c1O (configuration not stated) | inactive
63 | CCCCn1c(O)c(/C(CC)=N/N2CCCCC2c2cccnc2)c(=O)[nH]c1=S (configuration not stated) | inactive
64 | CCCCCCn1nc(C(=O)N(CC(C)C)c2c(N)n(CCCC)c(=O)[nH]c2=O)c2ccccc2c1=O | inactive
65 | COc1cccc(NC(=O)CSc2nc3c(oc4ccccc43)c(=O)[nH]2)c1 | inactive
66 | COc1cccc(/C=N/Nc2cc(N3CCOCC3)ncn2)c1O | inactive
67 | CCc1c(C)nc(Nc2nc(C)c3cc(OC)ccc3n2)[nH]c1=O | inactive
